The values below come from PubChem BioAssay (NCATS).

In assay [1] the target is Glucocorticoid receptor (Homo sapiens) (UniProt P04150). Briefly: GR-GFP Redistribution (AID 450;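 active = compounds whose dose series gives a full or clear partial fitted curve of increased nuclear translocation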; also: potency is read from the fitted curve at half-maximal effect).
Assay [2] shares this target. Kind of assay: GR-EFC Redistribution (AID 451; calls by dose curve; also: potency is read from the fitted curve at half-maximal effect). Particulars: CHO-K1 GR-EFC translocation, beta-gal luminescence, 2 h. In a few lines: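 CHO-K1 cells expressing nuclear EA and GR-ED fragments of b-gal; compounds titrated up to 46 uM final, 2 h at 37 C. GR nuclear translocation read as complemented b-gal luminescence after 1 h RT detection.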
Assay [3] addresses Mitogen-activated protein kinase 10 (Mus musculus) (UniProt Q61831). Kind of assay: JNK3 AlphaScreen Assay (AID 530; active = well fitted curve in either direction with a large enough effect, not every such curve was filed as active;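 also: kinase came from lysate of stimulated human HepG2 cells; signal reports phosphorylation of biotinylated GST-cJun 1-79 at Ser73 with 10 µM ATP; series mostly up to about 57 µM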). The gist of the method: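 qHTS format: compounds tested as titrations against IL-1beta/TNF-alpha-activated HepG2 lysate JNK3 with biotin-GST-cJun substrate and 10 uM ATP at room temperature. Loss of anti-phospho-cJun AlphaScreen signal indicates inhibition.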
The target of assay [4] is 3',5'-cyclic-AMP phosphodiesterase 4B (Homo sapiens) (UniProt Q07343). Kind of assay: qHTS Assay for Inhibitors of PDE-IV (AID 607; active = well fitted activation curve with a large enough effect in the main read-out, with a control signal flat, not every such curve was filed as active). The gist of the method: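 The readout is membrane depolarisation from a cAMP-sensing CNG channel, detected with a potential dye at ex 535/em 590. Cells were HEK293-derived (endogenous PDE-IV) at 1000 cells/well, titrated up to 22.9 uM final.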
Sequence of 3',5'-cyclic-AMP phosphodiesterase 4B (Homo sapiens) (Q07343 whole entry, looked up): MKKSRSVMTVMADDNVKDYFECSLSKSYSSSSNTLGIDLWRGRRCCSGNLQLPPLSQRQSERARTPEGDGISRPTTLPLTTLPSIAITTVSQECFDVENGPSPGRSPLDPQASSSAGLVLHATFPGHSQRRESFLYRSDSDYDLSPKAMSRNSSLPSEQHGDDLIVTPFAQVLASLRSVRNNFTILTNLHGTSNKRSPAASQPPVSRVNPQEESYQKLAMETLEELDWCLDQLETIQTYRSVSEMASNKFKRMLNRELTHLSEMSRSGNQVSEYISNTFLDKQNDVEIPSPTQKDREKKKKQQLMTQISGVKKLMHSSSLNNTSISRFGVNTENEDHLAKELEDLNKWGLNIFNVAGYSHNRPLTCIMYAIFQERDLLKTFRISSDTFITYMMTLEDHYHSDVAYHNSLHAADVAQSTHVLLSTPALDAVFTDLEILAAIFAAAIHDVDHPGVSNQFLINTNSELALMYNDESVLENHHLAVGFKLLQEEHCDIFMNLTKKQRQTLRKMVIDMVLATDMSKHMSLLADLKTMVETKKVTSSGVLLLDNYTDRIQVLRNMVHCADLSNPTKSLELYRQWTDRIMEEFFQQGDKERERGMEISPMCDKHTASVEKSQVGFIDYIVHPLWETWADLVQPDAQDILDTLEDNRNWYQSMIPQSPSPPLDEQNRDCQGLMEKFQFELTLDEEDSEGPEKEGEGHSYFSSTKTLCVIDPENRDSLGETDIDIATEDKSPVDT
For orientation: qHTS replaces the single test concentration by a dilution series.

Assay [5] addresses Cytochrome P450 2C9 (Homo sapiens) (UniProt P11712). Briefly: qHTS Assay for Inhibitors and Substrates of Cytochrome P450 2C9 (AID 883). Also: nearly all actives have a fitted effect of over 60% in size. Also: potency is read from the fitted curve at half-maximal effect. The gist of the method: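 10nM CYP2C9 + 100uM Luciferin-H (=KM), 25mM KPO4; cpd 10 min 37C; NADPH regen, 60 min 37C; stop/detect with P450 Glo-Buffer 20 min; luminescence. Norm. to 57uM sulphaphenazole as full inhibition.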
The target in assay [6] is Cytochrome P450 2D6 (Homo sapiens) (UniProt P10635). Briefly: qHTS Assay for Inhibitors and Substrates of Cytochrome P450 2D6 (AID 891). Also: nearly all actives have a fitted effect of over 60% in size. Also: potency is read from the fitted curve at half-maximal effect. The gist of the method: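 Human CYP2D6 (5 nM) with 30 uM Luciferin-ME EGE (at Km) in 100 mM KPO4, compound preincubated 10 min, then NADPH regeneration system for 60 min at room temperature. Luciferin read by luminescence; normalized to 1.43 uM quinidine.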
Sequence of Cytochrome P450 2D6 (Homo sapiens) (P10635 whole entry, looked up): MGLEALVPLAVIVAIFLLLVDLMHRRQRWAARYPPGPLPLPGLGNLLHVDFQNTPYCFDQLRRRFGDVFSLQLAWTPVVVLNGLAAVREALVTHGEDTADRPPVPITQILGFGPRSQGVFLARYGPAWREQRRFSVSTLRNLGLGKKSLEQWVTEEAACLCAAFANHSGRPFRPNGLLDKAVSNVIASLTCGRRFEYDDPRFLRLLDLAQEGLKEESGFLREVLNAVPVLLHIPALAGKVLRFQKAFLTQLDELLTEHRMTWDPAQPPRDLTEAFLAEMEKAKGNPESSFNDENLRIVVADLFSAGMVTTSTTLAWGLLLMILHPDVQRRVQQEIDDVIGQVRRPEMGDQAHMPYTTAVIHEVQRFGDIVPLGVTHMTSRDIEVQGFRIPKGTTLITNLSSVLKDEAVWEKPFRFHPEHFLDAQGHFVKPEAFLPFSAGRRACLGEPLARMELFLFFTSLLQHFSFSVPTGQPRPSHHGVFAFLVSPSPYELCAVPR

The target of assay [7] is Cytochrome P450 2C19 (Homo sapiens) (UniProt P33261). Briefly: qHTS Assay for Inhibitors and Substrates of Cytochrome P450 2C19 (AID 899). Also: nearly all actives have a fitted effect of over 60% in size. Also: potency is read from the fitted curve at half-maximal effect. The gist of the method: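 Luminescent read-out of luciferin formed from Luciferin-H EGE (10uM, equal to KM). Enzyme 5nM in 50mM KPO4; compound added, 10 min at 37C, then NADPH regenerating system for 60 min at 37C. Full inhibition defined by 57uM ketoconazole.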
Sequence of Cytochrome P450 2C19 (Homo sapiens) (P33261 whole entry, looked up): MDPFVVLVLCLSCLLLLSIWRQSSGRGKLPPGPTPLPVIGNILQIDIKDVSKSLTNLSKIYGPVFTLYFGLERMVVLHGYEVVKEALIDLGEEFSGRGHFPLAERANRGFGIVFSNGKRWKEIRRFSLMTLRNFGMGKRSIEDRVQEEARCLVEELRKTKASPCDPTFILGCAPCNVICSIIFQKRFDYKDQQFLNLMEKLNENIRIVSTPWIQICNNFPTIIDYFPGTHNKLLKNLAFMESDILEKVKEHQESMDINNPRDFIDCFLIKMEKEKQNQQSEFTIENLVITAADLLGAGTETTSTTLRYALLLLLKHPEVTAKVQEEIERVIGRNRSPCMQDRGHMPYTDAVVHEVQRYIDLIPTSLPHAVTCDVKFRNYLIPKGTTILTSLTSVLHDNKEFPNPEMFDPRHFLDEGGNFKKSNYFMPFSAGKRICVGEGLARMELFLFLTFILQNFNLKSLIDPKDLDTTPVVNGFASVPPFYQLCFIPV

Assay [8] has as its target Cytochrome P450 3A4 (Homo sapiens) (UniProt P08684). Briefly: qHTS Assay for Activators of Cytochrome P450 3A4 (AID 885). Also: nearly all actives have a fitted effect of over 65% in size. In a few lines:
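Steps: enzyme/substrate mix dispensed; compound added, 10 min RT; NADPH regeneration solution added, 60 min RT; luciferin detection buffer stops reaction; 20 min later luminescence measured.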

In assay [9] the target is DNA dC->dU-editing enzyme APOBEC-3G (Homo sapiens) (UniProt Q9HC16). Kind of assay: qHTS for inhibitors of Vif-A3G interactions: Validation (AID 588379). In a few lines:
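HeLa cells stably expressing Vif and A3G-eYFP, 700 cells/well, incubated overnight at 37 deg C, then exposed to compound overnight at 37 deg C. Inhibition of Vif-mediated degradation read as increased yellow fluorescence (Ex 488/Em 500-530) by laser-scanning cytometry.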

The target in assay [10] is Cytochrome P450 3A4 (Homo sapiens) (UniProt P08684). Briefly: qHTS Assay for Inhibitors and Substrates of Cytochrome P450 3A4 (AID 884). Also: potency is read from the fitted curve at half-maximal effect; nearly all actives have a fitted effect of over 50% in size. In a few lines: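 20 nM human CYP3A4 with 25 uM Luciferin-PPXE (at KM) in 200 mM KPO4, preincubated 10 min with compound; NADPH regeneration started a 60 min RT reaction. Luciferin detected by luminescence, normalized to 57 uM ketoconazole as full inhibition.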
Sequence of Cytochrome P450 3A4 (Homo sapiens) (P08684 whole entry, looked up): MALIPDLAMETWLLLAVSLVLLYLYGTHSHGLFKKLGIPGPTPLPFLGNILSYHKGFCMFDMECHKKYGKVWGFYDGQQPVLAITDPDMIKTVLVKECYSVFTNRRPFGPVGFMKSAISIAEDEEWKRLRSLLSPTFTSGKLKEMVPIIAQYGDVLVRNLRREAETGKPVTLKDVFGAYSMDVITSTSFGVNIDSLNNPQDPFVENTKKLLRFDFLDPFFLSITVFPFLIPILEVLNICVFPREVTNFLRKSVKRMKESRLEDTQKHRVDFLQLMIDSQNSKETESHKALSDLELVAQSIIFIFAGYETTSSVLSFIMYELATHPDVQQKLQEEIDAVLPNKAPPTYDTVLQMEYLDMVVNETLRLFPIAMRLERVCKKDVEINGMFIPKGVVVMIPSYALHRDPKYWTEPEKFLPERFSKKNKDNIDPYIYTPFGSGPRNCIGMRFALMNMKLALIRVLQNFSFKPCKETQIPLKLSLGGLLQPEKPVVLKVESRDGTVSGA

The nature of assay [11]: qHTS Assay for Identification of Small Molecule Agonists for Hypoxia Response Element Signaling Pathway (AID 914; active = well fitted activation curve with a large enough effect in the signal ratio, with a control signal flat, not every such curve was filed as active; the % refers to the signal ratio; also: potency is read from the fitted curve at half-maximal effect). As to conditions: ME-180 (cervical carcinoma) HRE-bla reporter, beta-lactamase ratio, CoCl2, 17 h; activation: hits give high values. In a few lines: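 Positive modulation of EC50 CoCl2-induced hypoxia response element signaling is measured in ME-180 cells with a beta-lactamase reporter. Compounds are titrated, incubation runs 17 hours, and %Activity derives from the blue/green ratio.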

The target of assay [12] is Tyrosyl-DNA phosphodiesterase 1 (Homo sapiens) (UniProt Q9NUW8). Briefly: Confirmation Assay for Inhibitors of Tyrosyl-DNA Phosphodiesterase (TDP1) (AID 489007). Also: potency is read from the fitted curve at half-maximal effect; nearly all actives have a fitted effect of over 40% in size. As to conditions: recombinant human TDP1 enzymatic activity, dose-response. In a few lines:
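Recombinant E. coli-expressed Tdp1 (1 nM final) was preincubated with compounds 15 min at room temperature, then reacted 5 min with 15 nM 5'-biotin/3'-phosphotyrosine-FITC DNA substrate; cleavage read as loss of AlphaScreen signal (10 ug/ml beads, 10 min).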

Values without a mark were called inactive. Results filed as inconclusive are left out. Calls of active or inactive are those of the source. Unless noted, calls follow the shape of the dose curve; as a rule, active = well fitted curve in the direction sought with a large enough effect; inconclusive = small, poorly fitted or top-dose-only effect, or another doubt; inactive = no such curve, though single readings can be large; an effect the other way counts as inactive or inconclusive.

Sequence of Glucocorticoid receptor (Homo sapiens) (P04150 whole entry, looked up, the tested form may be a part): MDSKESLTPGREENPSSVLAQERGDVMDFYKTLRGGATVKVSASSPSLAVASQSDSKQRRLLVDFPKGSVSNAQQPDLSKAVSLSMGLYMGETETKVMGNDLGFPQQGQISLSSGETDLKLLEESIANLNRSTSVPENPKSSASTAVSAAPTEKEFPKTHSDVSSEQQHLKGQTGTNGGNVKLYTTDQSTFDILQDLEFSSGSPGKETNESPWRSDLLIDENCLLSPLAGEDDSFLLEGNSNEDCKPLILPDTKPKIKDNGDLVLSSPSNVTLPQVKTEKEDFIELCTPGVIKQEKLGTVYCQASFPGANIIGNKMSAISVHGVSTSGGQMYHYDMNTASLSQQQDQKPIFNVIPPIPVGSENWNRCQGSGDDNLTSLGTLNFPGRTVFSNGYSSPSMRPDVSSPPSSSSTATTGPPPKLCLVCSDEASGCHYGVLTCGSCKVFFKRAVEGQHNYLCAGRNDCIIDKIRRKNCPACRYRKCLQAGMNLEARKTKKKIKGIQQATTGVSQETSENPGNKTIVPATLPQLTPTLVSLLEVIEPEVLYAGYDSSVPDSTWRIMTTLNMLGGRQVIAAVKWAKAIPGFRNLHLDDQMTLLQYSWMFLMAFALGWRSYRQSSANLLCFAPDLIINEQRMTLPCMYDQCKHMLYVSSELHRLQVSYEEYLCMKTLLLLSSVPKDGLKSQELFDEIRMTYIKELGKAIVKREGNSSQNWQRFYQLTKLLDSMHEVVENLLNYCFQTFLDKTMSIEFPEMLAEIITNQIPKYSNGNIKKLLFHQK
Sequence of Cytochrome P450 2C9 (Homo sapiens) (P11712 whole entry, looked up): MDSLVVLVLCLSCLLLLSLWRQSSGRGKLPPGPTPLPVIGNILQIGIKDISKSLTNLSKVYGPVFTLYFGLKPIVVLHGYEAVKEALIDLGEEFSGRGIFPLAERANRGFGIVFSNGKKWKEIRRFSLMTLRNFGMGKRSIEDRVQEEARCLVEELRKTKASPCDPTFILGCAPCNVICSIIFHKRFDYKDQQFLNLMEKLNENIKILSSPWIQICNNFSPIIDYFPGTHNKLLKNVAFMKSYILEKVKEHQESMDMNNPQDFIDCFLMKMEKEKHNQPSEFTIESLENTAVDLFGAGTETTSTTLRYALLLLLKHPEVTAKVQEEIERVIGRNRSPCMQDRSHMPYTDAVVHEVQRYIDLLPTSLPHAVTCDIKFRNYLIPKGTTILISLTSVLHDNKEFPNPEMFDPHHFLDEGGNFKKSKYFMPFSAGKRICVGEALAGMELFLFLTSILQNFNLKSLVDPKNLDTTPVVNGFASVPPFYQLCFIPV
Sequence of Tyrosyl-DNA phosphodiesterase 1 (Homo sapiens) (Q9NUW8 whole entry, looked up): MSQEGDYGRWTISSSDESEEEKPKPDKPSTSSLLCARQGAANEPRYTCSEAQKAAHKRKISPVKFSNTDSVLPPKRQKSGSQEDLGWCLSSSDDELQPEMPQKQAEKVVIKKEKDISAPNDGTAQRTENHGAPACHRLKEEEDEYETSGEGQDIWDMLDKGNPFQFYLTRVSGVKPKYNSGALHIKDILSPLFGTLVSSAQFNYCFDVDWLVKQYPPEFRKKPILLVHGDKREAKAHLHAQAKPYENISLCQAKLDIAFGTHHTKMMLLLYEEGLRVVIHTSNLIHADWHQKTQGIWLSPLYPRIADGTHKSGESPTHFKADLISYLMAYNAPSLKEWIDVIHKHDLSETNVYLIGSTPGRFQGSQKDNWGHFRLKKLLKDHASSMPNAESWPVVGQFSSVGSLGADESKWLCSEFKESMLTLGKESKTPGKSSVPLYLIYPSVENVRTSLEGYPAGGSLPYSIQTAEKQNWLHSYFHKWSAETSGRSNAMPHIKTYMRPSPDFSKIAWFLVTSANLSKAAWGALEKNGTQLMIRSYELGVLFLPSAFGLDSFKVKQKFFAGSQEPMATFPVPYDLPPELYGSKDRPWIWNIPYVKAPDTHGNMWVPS
Sequence of DNA dC->dU-editing enzyme APOBEC-3G (Homo sapiens) (Q9HC16 whole entry, looked up): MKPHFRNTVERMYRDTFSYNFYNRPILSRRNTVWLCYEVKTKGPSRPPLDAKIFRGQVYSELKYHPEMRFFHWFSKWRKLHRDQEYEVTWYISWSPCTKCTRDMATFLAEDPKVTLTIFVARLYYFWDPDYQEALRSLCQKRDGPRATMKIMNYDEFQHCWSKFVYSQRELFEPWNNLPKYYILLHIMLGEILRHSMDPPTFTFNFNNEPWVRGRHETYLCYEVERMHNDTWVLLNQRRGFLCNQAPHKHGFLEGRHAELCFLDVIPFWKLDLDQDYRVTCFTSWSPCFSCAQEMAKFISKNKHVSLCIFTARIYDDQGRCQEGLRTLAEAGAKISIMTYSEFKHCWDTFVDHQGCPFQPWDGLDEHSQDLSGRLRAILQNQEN

With `COc1cccc(-c2nc(N3CCN(Cc4ccccc4)CC3)c3ccccc3n2)c1O`, the Potency in [1] was above 20.6 µM.

For the compound `CC(C)C[C@@H](CC(=O)N[C@@H](CCC(=O)O)CC(=O)O)NC(=O)[C@@H]1CCCC[C@H]1NC(=O)C[C@H](CCCN)NC(=O)C[C@H](Cc1c[nH]c2ccccc12)NC(=O)[C@@H]1CCCC[C@H]1N`, the Potency in assay [2] is above 46 µM. The Potency entry in [3], in assay [4], in assay [5], in assay [6] and in assay [7] was “inactive” in each case.

For `COc1cc([C@@H]2Oc3cc([C@H]4Oc5cc(O)cc(O)c5C(=O)[C@H]4O)ccc3O[C@H]2CO)ccc1O`, the Potency in assay [1] was above 46 µM; in assay [2] it was above 46 µM; in [5] it was 2.51 µM (active). Further, the Potency entry in assay [3], in assay [4], in [8] and in assay [6] was “inactive” in each case. Also, in assay [9], the call was inactive.

For the compound `O=c1c(O)c(-c2ccccc2)oc2cc(O)cc(O)c12`, the Potency in assay [1] was above 46 µM; in [2] it was above 46 µM; in assay [5], 3.16 µM (active); in assay [10] it was 15.8 µM (active); in [6] it was 20 µM (active); in [7], 3.98 µM (active). For the same compound, the Potency result in assay [3], in assay [4] and in [8] was “inactive” throughout. The outcome in assay [9] was inactive.

On to `C[C@@H]1O[C@@H](OC[C@@H]2O[C@@H](Oc3c(-c4ccc(O)c(O)c4)oc4cc(O)cc(O)c4c3=O)[C@H](O)[C@H](O)[C@@H]2O)[C@H](O)[C@H](O)[C@@H]1O`, for which the Potency in assay [1] and in assay [2] was above 46 µM in each case. Also, the Potency result in assay [3], in assay [4], in [5] and in [6] was “inactive” in each case.

Turning to `CC1(C)Cc2c(C#N)c(NCc3ccco3)nc(-c3ccco3)c2CO1`, the results for the Potency in assay [1] and in [11] were above 20.6 µM and 2 µM (active), respectively.

On to `NCCC[C@@H](CC(=O)N[C@@H]1CCCC[C@H]1C(=O)N[C@H](CC(=O)N[C@@H](CCC(=O)O)CC(=O)O)Cc1ccccc1)NC(=O)C[C@H](Cc1ccccc1)NC(=O)[C@@H]1CNCC[C@H]1N`, for which, in assay [2], the Potency is above 46 µM. Besides, the Potency entry in assay [4], in assay [5], in [6] and in assay [7] was “inactive” throughout.

`CCCCC[C@H](O)/C=C/[C@@H]1[C@@H](C/C=C\CCCC(=O)OC)[C@@H](O)C[C@H]1O`: the Potency in assay [12] is 25.1 µM (active).

`O=C1CCCC(O)=C1N=Nc1ccc(C(=O)O)cc1`: in [12], the Potency is 1.41 µM (active).

As to `CC(C)C[C@@H](CC(=O)N[C@@H](CCCN)CC(=O)N[C@@H]1CCCC[C@H]1C(=O)N[C@H](CC(=O)N[C@@H](CCC(=O)O)CC(=O)O)CC(C)C)NC(=O)[C@@H]1CNCC[C@H]1N`, the Potency in assay [2] is above 46 µM. For the same compound, the Potency entry in assay [3], in [4], in assay [6] and in [7] was “inactive” in each case.

In the case of `NCCC[C@@H](CC(=O)N[C@@H]1CCCC[C@H]1C(=O)N[C@H](CC(=O)N[C@@H](CCC(=O)O)CC(=O)O)Cc1ccccc1)NC(=O)C[C@H](Cc1c[nH]c2ccccc12)NC(=O)[C@@H]1CCCC[C@H]1N`, in assay [2], the Potency is above 46 µM. The Potency entry in assay [4], in assay [6] and in assay [7] was “inactive” in each case.

Consider `COc1ccc(-n2c(NC(=O)c3ccc(Br)o3)c(C#N)c3nc4ccccc4nc32)cc1`, for which, in [12], the Potency was 100 µM (active).

In the case of `C=C(C)C(=O)Nc1cccc(C2=NOC3(C2)C[C@H](C(N)=O)N(C(=O)COc2ccc(Cl)cc2)C3)c1` (some centres undefined), in assay [12], the Potency is 12.6 µM (active).

For `O=C(NN1C(=O)C2CC=C(Cl)CC2C1=O)c1ccncc1` (centres undefined), in [12], the Potency was 31.6 µM (active).

With `Cc1ccc(C(=O)O)cc1-n1c(C)cc(C=O)c1C`, in [12], the Potency was 15.8 µM (active).

Turning to `Cc1ccc(/C=C2/C(=O)c3ccc(C(=O)O)cc3C2=O)o1`, the Potency in assay [12] is 14.1 µM (active).
